Screening results deposited in PubChem by several laboratories.
Measles CPE – compounds protecting cells from measles virus cytopathic effect, primary screen, measles RdRp inhibitor project, single point, MLSMR library, absorbance | Measles virus-infected cells, CPE protection | protection (pct of control), % at 4 µM | 1.5% of 140,000 active; in the data active = protection mostly above about 24%, no sharp cut-off; inactive = mostly below about 26%
CYP2C9 inh – blockers of cytochrome P450 2C9 activity – biochemical, luminescence, ADME assay, primary screen | CYP2C9 Supersomes, luciferin-H conversion | inhibition, % at 5 µM | 20% of 96,000 active | AID 777, 2007;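 active = blocking of liver enzyme CYP2C9 beyond about 50% at 5 µM, limit read from the data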
CYP2C19 activ – human CYP2C19 activators, primary screen, biochemical, luminescence | 96,000 tested, under 10 active | recombinant CYP2C19, luciferin-H EGE luminescence; hits give high values; 0 = fully inhibited enzyme, 1 = untreated enzyme | AID 1025, 2008 | activation factor at 5 µM;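 active = activation factor of at least 2 at 5 µM in the primary screen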
Target sequence (P33261 whole entry, looked up): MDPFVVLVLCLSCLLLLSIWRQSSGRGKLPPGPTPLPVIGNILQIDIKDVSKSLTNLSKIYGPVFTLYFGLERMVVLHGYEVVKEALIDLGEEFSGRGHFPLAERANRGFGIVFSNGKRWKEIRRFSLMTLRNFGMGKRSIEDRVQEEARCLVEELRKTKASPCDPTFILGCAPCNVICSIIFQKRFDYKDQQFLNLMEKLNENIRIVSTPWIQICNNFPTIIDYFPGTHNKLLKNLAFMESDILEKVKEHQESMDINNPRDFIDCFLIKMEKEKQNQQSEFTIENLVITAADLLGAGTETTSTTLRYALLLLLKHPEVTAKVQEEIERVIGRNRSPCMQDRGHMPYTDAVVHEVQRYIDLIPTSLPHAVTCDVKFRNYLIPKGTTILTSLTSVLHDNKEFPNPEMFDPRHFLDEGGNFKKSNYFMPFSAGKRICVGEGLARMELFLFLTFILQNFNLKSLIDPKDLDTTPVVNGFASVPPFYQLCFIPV
CYP2C9 act – human CYP2C9 activators, primary screen, biochemical, luminescence; recombinant CYP2C9, luciferin-H conversion; hits give high values; factor 1 = untreated enzyme, 0 = blocked; activation factor at 5 µM; Cytochrome P450 2C9 (Homo sapiens), P11712; 1.4% of 96,000 active; AID 1024, 2008;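 active = activation factor of 2 or more for CYP2C9 at a 5 µM dose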
CYP2C19 inhib – blockers of cytochrome P450 2C19 activity – biochemical, luminescence, ADME assay, primary screen | P33261 | CYP2C19 Supersomes, luciferin-H EGE luminescence, 30 min | inhibition, % at 5 µM | 21% of 96,000 active | AID 778, 2007;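 active = CYP2C19 inhibition above a set limit at 5 µM in the primary screen, cut at about 50% in these data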
Of the large screens only hits and unclear results are named; the others gave an inactive call. This is a sample that favours compounds with a hit; in the whole collection about 22% have one here.

COc1ccccc1C/C(N)=N/OC(=O)c1cccc([N+](=O)[O-])c1C	none (no result: CYP2C9 inh, CYP2C19 activ, CYP2C9 act, CYP2C19 inhib)
CCC(C)NC(=O)CSC1=Nc2ccccc2C2=NC(CC(=O)NCc3ccc(F)cc3)C(=O)N12 (centres undefined)	none
CCCCCCn1c(N2CCC(C(N)=O)CC2)nc2c1c(=O)n(C)c(=O)n2C	none
CCn1c(SCC(=O)NCc2ccccc2)nnc1-c1c[nH]c2ccccc12	CYP2C9 inh 80.9, CYP2C19 inhib 77.4
COc1ccccc1NC(=O)C(=O)N1N=C(C(C)C)CC1(O)C(F)(F)F (centres undefined)	none
Cc1cc(C)n(-c2nc(SCC(=O)Nc3nccs3)c3c4c(sc3n2)COC(C)(C)C4)n1	CYP2C9 inh 77
COc1ccc(C(=O)/C=C/Nc2cc(C)on2)cc1	CYP2C19 inhib 58
Cn1cc(SCC(=O)NCc2ccc3c(c2)OCO3)c2ccccc21	CYP2C9 inh 69, CYP2C19 inhib 100
O=C1CCC(C(=O)OCc2c(Cl)cccc2Cl)N1 (centres undefined)	none
CCCn1c(=O)c(C(=O)NCc2ccc(OC)c(OC)c2)c(O)c2ccccc21	CYP2C9 inh 87
O=C1CCCN1c1cccc(Br)c1	none (no result: CYP2C9 inh, CYP2C19 activ, CYP2C9 act, CYP2C19 inhib)
CCn1c(SCC(=O)N2CCc3ccccc3C2)nc2sc(C)c(C)c2c1=O	none (no result: CYP2C9 inh, CYP2C19 activ, CYP2C9 act, CYP2C19 inhib)
COC(=O)c1cc2sccc2n1CC(=O)N1CCCc2ccccc21	CYP2C9 inh 69, CYP2C19 inhib 83
CCCC(C)NC(=O)c1cc(Cl)ccc1OC (centres undefined)	CYP2C9 act 3.5
CC(C)Sc1nnc([C@H](C)NC(=O)OC(C)(C)C)o1	CYP2C19 inhib 57
CC(=O)N(C)c1ccc(NS(=O)(=O)Cc2ccccc2)cc1	none
O=C(COc1ncnc2scc(-c3ccc(F)cc3)c12)NCc1ccco1	none
COc1ccc(C(C)C)cc1S(=O)(=O)n1cnc(C)c1	none
O=C(O)c1ccccc1C(=O)NCC(O)COCC1CC=CCC1 (centres undefined)	CYP2C19 inhib 92
CC(NC(=O)c1ccccc1NS(C)(=O)=O)c1ccccc1 (centres undefined)	CYP2C9 inh 73, CYP2C19 inhib 62
C=CCOc1c(Br)cc(CNn2nnnc2N)cc1OCC	none
CCOC(=O)C1=C(C)N=c2s/c(=C\c3ccc(OC(C)=O)c(OCC)c3)c(=O)n2C1/C=C/c1ccccc1 (centres undefined)	CYP2C9 inh 72
COc1cc(OC)cc(C(=O)N[C@H](C(=O)OCC(=O)Nc2ccc(C(N)=O)cc2)C(C)C)c1	none (no result: CYP2C9 inh, CYP2C19 activ, CYP2C9 act, CYP2C19 inhib)
N#Cc1c(N)oc(-c2cccs2)c1-c1cccs1	none
CCOC(=O)C1CCN(c2nc3ccccc3nc2C(C#N)C(=O)OCCOC)CC1 (centres undefined)	CYP2C19 inhib 66
COc1ccc(NC(=O)N(CCN2CCCC2)Cc2cc3cc(OC)c(OC)cc3[nH]c2=O)cc1	CYP2C9 inh 75
CN1C(=O)c2ccc(NC(=O)c3ccc(N4CCCCC4)c([N+](=O)[O-])c3)cc2C1=O	none (no result: CYP2C9 inh, CYP2C19 activ, CYP2C9 act, CYP2C19 inhib)
Cn1c(=O)c2c(nc(N3CCCCCC3)n2CC(=O)c2ccccc2)n(C)c1=O	none
O=C(OCC#CCSc1nnc(-c2ccccc2)o1)c1cccs1	none
COc1ccccc1NS(=O)(=O)c1ccc(O)c(C(N)=O)c1	CYP2C19 inhib 100.0
COc1cc(OC)nc(-n2ncc(Br)c(Br)c2=O)n1	none (no result: CYP2C9 inh, CYP2C19 activ, CYP2C9 act, CYP2C19 inhib)
COC(=O)N1CC(=O)N(OC)C1c1ccc(Cl)cc1Cl (centres undefined)	CYP2C19 inhib 87
CN(C)S(=O)(=O)c1ccc(Cl)c(C(=O)OCC(=O)NC(=O)c2cccn2C)c1	none (no result: CYP2C9 inh, CYP2C19 activ, CYP2C9 act, CYP2C19 inhib)
N/C(Cc1ccc(Cl)cc1)=N\OC(=O)C1CCCCC1	none (no result: CYP2C9 inh, CYP2C19 activ, CYP2C9 act, CYP2C19 inhib)
CC(C)=CCSc1nnc(CCNC(=O)OC(C)(C)C)o1	CYP2C19 inhib 66
CCCc1cc(-c2[nH]ncc2-c2ccc3c(c2)OCCCO3)c(O)cc1OC	CYP2C9 inh 100.3, CYP2C19 inhib 86.4
Cc1[nH]c(=O)[nH]c(=O)c1CSc1nnc([C@@H](NC(=O)OC(C)(C)C)C(C)C)o1	none
CCOC(=O)c1cc2sccc2n1Cc1ccccc1	none
Cc1c(/C=N/NC(=O)C(NC(=O)c2ccc3c(c2)OCO3)C(C)C)c2ccccc2n1C (centres undefined)	none (no result: CYP2C9 inh, CYP2C19 activ, CYP2C9 act, CYP2C19 inhib)
